The record followed here is PubChem BioAssay AID1569 (National Center for Advancing Translational Sciences (NCATS), 2009).

Results filed as inconclusive are left out. Activity calls are given as the source filed them. The call rests on the fitted dose curve; in most records, active means well fitted inhibition curve with a large enough effect; inconclusive means small, poorly fitted or top-dose-only effect, or effect the other way, or another doubt; inactive means no such curve, though single readings can be large or run the other way.
Potency means the concentration at half of the fitted maximal effect.

This assay can be described thus: Confirmation Concentration-Response Assay for lipid storage modulators. Further: nearly all actives have a fitted effect of over 80% in size.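 On activity change, negative = inhibition: -100% = full block of lipid deposition by 20 µM Triacsin C.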 The settings on record: Drosophila S3 cells, lipid droplet BODIPY/CellTracker ratio, 18-24 h; series mostly up to 46.1 µM; activity change, negative = inhibition: at the top concentration. In a few lines: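 Cells at 5,000/well received compound as a titration plus oleic acid (added as 400 uM solution) and were incubated 18–24 h at 24 °C. BODIPY 493/503 lipid signal and CellTracker Red cell count were read by 488-nm laser-scanning cytometry. Activity was normalised to 20 uM Triacsin C.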
Consider `CCC1CCCCN1C(=O)c1cc(COc2ccc3ncccc3c2)on1` (stereo unspecified), for which the Potency was 4.34 µM (active).
On to `COC(=O)c1c(-c2c(Cl)cccc2Cl)noc1NC(=O)NN1CCOCC1`, for which the Potency is 2.5 µM (active).
Same read-out and setting: then `C1=C(CCNc2ncnc3c2[nH]c2ccccc23)CCCC1`, with 0.996 µM (active); and `CCOC(=O)c1cc2c(ccn2-c2ccc(F)cc2)n1CC(=O)N(CC)CC`, with 2.17 µM (active).
On the same count and under the same terms, then `Cn1nc(C(C)(C)C)cc1C(=O)NCc1ccc2c(c1)OCO2`, with 2.5 µM (active).
Turning to `CCOc1ccc(CCNC(=O)CSCc2ccc(C)cc2)cc1OCC`, the “activity change, negative = inhibition” value was -24% (inactive).
On to `CC(=O)c1cc(-c2ccccc2)n(CC(=O)N2CCC(C)CC2)c1C`, for which the Potency is 1.58 µM (active).
On the same count and under the same terms, then `O=C(Nc1cccc(S(=O)(=O)N2CCCCC2)c1)c1ccccc1NS(=O)(=O)c1ccc(F)cc1`, with 28.1 µM (active).
Still for that read-out and setting: then `COC(=O)c1ccccc1NC(=O)c1ccc(C#N)cc1`, with 1.12 µM [activator] (active); and `O=C(NC1CCCc2c1cnn2-c1ccccc1F)c1ccccn1` (stereo unspecified), with 0.0079 µM (active); and `COc1cc2c(cc1NC(=S)NC(=O)c1c(OC)cccc1OC)oc1ccccc12`, with 2.17 µM (active).
As for `O=C(NC1CCCc2c1cnn2-c1ccc(F)cc1F)c1ccccn1` (stereo unspecified), the Potency was 0.0112 µM (active).
Turning to `COc1ccc(NC(=O)NC2(C(=O)N3CCN4CCCC4C3)CCCCC2)cc1` (stereo unspecified), the “activity change, negative = inhibition” value is 10.5% (inactive).
On to `CCCOc1ccc2oc(=O)c3c(c2c1)CCCN3C(=O)CN1CCN(C(=O)c2ccco2)CC1`, for which the Potency was 1.99 µM (active).
Regarding `O=C(NC1CCCc2c1cnn2-c1ccc(F)cc1F)c1cnccn1` (stereo unspecified), the Potency was 0.445 µM (active).
Regarding `COc1ccc(CCNC(=O)Cn2cnc3c(cnn3-c3ccccc3Cl)c2=O)cc1OC`, the “activity change, negative = inhibition” value is -8% (inactive).
